Assay results from PMC5540273 (PLoS ONE, 2017).

Tests used:
Settings in all cases: concentration: 1 μM,replicates: in singlicate; n = 1
DCAMKL2 = system: T1, DCAMKL2
T1 construct: gene DCLK2

DCAMKL3 = system: T2, DCAMKL3
T2 construct: gene DCLK3

DDR1 = system: DDR1
DDR2 = system: DDR2
DLK = system: T3, DLK
T3 construct: gene MAP3K12

DMPK2 = system: T4, DMPK2
T4 construct: gene CDC42BPG

DMPK = system: DMPK
DRAK1 = system: T5, DRAK1
T5 construct: gene STK17A

DRAK2 = system: T6, DRAK2
T6 construct: gene STK17B

DYRK1A = system: DYRK1A
DYRK1B = system: DYRK1B
DYRK2 = system: DYRK2
EGFR = system: EGFR
EIF2AK1 = system: EIF2AK1
EPHA1 = system: EPHA1
EPHA2 = system: EPHA2
EPHA3 = system: EPHA3
EPHA4 = system: EPHA4
EPHA5 = system: EPHA5
EPHA6 = system: EPHA6
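Note: KINOMEscan kinase panel screen.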

Compound	%Inh (DCAMKL2)	%Inh (DCAMKL3)	%Inh (DDR1)	%Inh (DDR2)	%Inh (DLK)	%Inh (DMPK2)	%Inh (DMPK)	%Inh (DRAK1)	%Inh (DRAK2)	%Inh (DYRK1A)	%Inh (DYRK1B)	%Inh (DYRK2)	%Inh (EGFR)	%Inh (EIF2AK1)	%Inh (EPHA1)	%Inh (EPHA2)	%Inh (EPHA3)	%Inh (EPHA4)	%Inh (EPHA5)	%Inh (EPHA6)
C[C@@H](Oc1cc(-c2cnn(C3CCNCC3)c2)cnc1N)c1c(Cl)ccc(F)c1Cl	79%	22%	59%	44%	94.6%	0%	22%	0%	0%	12%	0%	30%	0%	14%	93.5%	82%	37%	49%	51%	90.2%
CNC(=O)c1ccccc1Sc1ccc2c(/C=C/c3ccccn3)n[nH]c2c1	14%	76%	18%	14%	41%	6%	0%	76%	0%	0%	0%	0%		6%	12%	9%	0%	0%	0%	0%
Cc1ccc2c(-c3ccncc3)c(-c3ccc(F)cc3)nn2c1.Cl [GW461484]	0%	0%	76%	80%	29%	77%	11%	0%	0%	0%	4%	9%	43%	0%	10%	8%	13%	0%	0%	5%
C=CC(=O)Nc1cc2c(Nc3ccc(F)c(Cl)c3)ncnc2cc1OCCCN1CCOCC1 [GW781483]	1%	10%	71%	44%	0%	6%	20%	2%	5%	11%	23%	17%		11%	25%	0%	13%	5%	7%	
CCN(CC)CCOc1ccc(Nc2ncc3cc(-c4c(Cl)cccc4Cl)c(=O)n(C)c3n2)cc1 [SB-601273]	41%	0%	100%	100%	96.4%	95.4%	24%	43%	21%	0%	14%	11%		96.9%	100%	100%	96.6%	100%	99.8%	97.9%
Cc1ccc(-n2nc(C(C)(C)C)cc2NC(=O)Nc2ccc(OCCN3CCOCC3)c3ccccc23)cc1 [GW839464]	0%	34%			7%	40%	4%	0%	11%	0%	100%	14%	33%	0%	52%			6%	0%	23%
NC(=O)c1cc(-c2ccccc2)cc2c(C3CCNCC3)c[nH]c12 [GSK301362]	2%	53%		0%	23%	8%	30%	0%	0%	28%	45%	23%	25%	0%	18%	10%	0%	6%	0%	3%
Nc1nc(Nc2ccccc2)cc(-c2ccc3c(N)n[nH]c3c2)n1 [GSK2225749]	0%	61%	0%	26%	3%	0%	0%	99.5%	97.2%	48%	19%	88%	16%	0%	0%	32%	0%	0%	0%	0%
CC(C)N1C(=O)Cc2cc(Nc3ncc(C(F)(F)F)c(NCc4cccc(S(C)(=O)=O)c4)n3)ccc21	0%	34%		0%	0%	0%	0%	74%	82%	2%	38%	19%	0%	0%	4%	0%	9%	1%	3%	3%
Cc1cc2cn[nH]c2cc1-c1cccc2c(N)c(C(N)=O)nnc12	37%	98.8%	0%	0%	98.8%	7%	0%	47%	27%	13%	0%	23%	56%	26%	17%	0%	0%	8%	89%	0%
CC(C)Nc1cc(-c2ccc3c(N)n[nH]c3c2)nc(N)n1 [GSK2221681]	20%	51%	0%	0%	28%	0%	0%	99%	0%	50%	14%	87%	58%	0%	0%	0%	0%	0%	0%	0%
CCN(CC)CCCCNc1ncc2cc(-c3c(Cl)cccc3Cl)c(NC(=O)NC(C)(C)C)nc2n1	0%	14%	99.7%	100%	86%	0%	4%	0%	5%	0%	1%	0%		46%	99.6%	99.6%	99.4%	91.5%	95.9%	95.6%
CCn1c(-c2nonc2N)nc2c(C#CC(C)(C)O)nc(OCCN)cc21.Cl.Cl [GSK902056]	0%	40%		5%	0%	0%	0%	0%	0%	25%	4%	0%	24%	8%	19%	19%	21%	15%	0%	11%
Cc1occc1-c1nc(N)c(OC[C@@H](N)Cc2c[nH]c3ccccc23)cc1-c1cc2c(C)n[nH]c2cn1 [GSK1660450]	19%	56%	10%	0%	13%	86%	99.1%	0%	0%	100%	91.6%	92.1%	97.2%	12%	16%	13%	30%	14%	0%	32%
O=C(NCCNc1ccnc(NCc2ccc(F)cc2)n1)c1cc2ccccc2s1 [GSK1379944]	0%	4%		0%	0%	0%	0%	0%	0%	30%	0%	0%	23%	0%	10%	17%	0%	22%	0%	19%
Cl.Cl.Nc1nc(-c2ccc3c(N)n[nH]c3c2)cc(N2CCCC(NC(=O)c3ccccc3)C2)n1 (centres unmarked) [GSK2286775]	0%	0%	26%	0%	1%	1%	0%	75%	0%	9%	18%	80%	28%	0%	13%	0%	0%	15%	0%	6%
COc1ccc(C[C@@H](CN)NC(=O)c2cc(Br)c(-c3ccnc4[nH]ccc34)s2)cc1.Cl.Cl [GSK1389063]	38%	86%	2%	26%	10%	99.4%	28%	44%	0%	97.6%	91.3%	69%	37%	7%	52%	17%	44%	25%	0%	33%
O=C(NCCCN1CCOC1=O)c1cnc(NCc2cc(Cl)ccc2Cl)nc1NC1CCCC1	1%	18%	0%	11%	37%	0%	0%	0%	0%	0%	21%	0%	0%	0%	12%	25%	0%	14%	17%	28%
C[C@@H]1CCN(C(=O)CC#N)C[C@@H]1N(C)c1ncnc2[nH]ccc12	14%	99.1%	0%	0%	0%	0%	24%	11%	5%	0%	0%	0%		6%	6%	0%	0%	0%	0%	0%
Cc1n[nH]c2ccc(-c3cc(OC[C@@H](N)Cc4ccccc4)cnc3-c3ccoc3)cc12.O=C(O)C(F)(F)F.O=C(O)C(F)(F)F [GSK507358]	0%	0%	0%	0%	15%	50%	92.8%	0%	0%	29%	49%	40%	87%	0%	5%	0%	43%	0%	0%	4%
Cl.Cl.NC[C@H](Cc1ccc(C(F)(F)F)cc1)NC(=O)c1cc(Br)c(-c2ccnc3[nH]ccc23)s1 [GSK1487252]	0%	75%	8%	0%	8%	64%	0%	18%	0%	35%	41%	33%	30%	0%	26%	14%	0%	19%	0%	29%
CN(C)CC(O)COc1ccc(Nc2nccc(-c3cnn4nc(N5CCOCC5)ccc34)n2)cc1 (centres unmarked) [GW767488]	61%	64%	0%	0%	61%	17%	20%	99.7%	93.1%	73%	69%	87%	17%	42%	34%	0%	9%	8%	9%	0%
CN(C)CCOc1ccc(-c2cc(-c3c[nH]nc3-c3ccccn3)ccn2)cc1 [GW835314]	1%	1%	0%	0%	8%	0%	0%	18%	9%	1%	22%	17%	28%	93.7%	18%	10%	18%	90%	5%	84%
Cl.Oc1cc(-c2nc(-c3ccccc3)[nH]c2-c2ccncc2)ccc1Cl [SB-386023]	0%	0%	92.7%	83%	0%	0%	0%	0%	0%	0%	0%	5%	20%	0%	59%	0%	5%	0%	23%	36%
Cl.Cl.NC[C@H](CC1CCCCC1)NC(=O)c1cc(Br)c(-c2ccnc3[nH]ccc23)s1 [GSK1581427]	14%	0%	0%	0%	0%	98.3%	91.7%	14%	0%	55%	71%	67%	23%	0%	42%	12%	0%	13%	0%	25%
C[C@H]1Oc2cc(cnc2N)-c2c(nn(C)c2C#N)CN(C)C(=O)c2ccc(F)cc21	91.8%	15%		3%	2%	0%	0%	2%	0%	0%	6%	0%	9%	0%	53%	48%	0%	1%	24%	33%
Cc1cc(C(=O)Nc2ccc(Oc3ccc4nc(NC(=O)C5CC5)cn4n3)cc2)nn1-c1ccccc1	2%	20%		100%	12%	0%	0%	0%	0%	0%	0%	0%	0%	0%	45%	29%	0%	48%	6%	46%
